According to PubChem BioAssay (NCATS):
Results filed as inconclusive are left out. Values without a mark were called inactive. Calls of active or inactive are those of the source. The call rests on the fitted dose curve; in most records, active means well fitted cell-killing curve with a large enough effect; inconclusive means small, poorly fitted or top-dose-only effect, or effect the other way; inactive means no such curve, though single readings can be large or run the other way.

How the values were obtained:
[1] = Viability qHTS for spleen associated tyrosine kinase inhibitor (SYKi) naive MV4-11 cells (AID 1963823); further: nearly all actives have a fitted effect of over 40% in size
Procedure, shortened: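 qHTS, SYK inhibitor-naive MV4-11; 500 cells/well; 72 hr compound exposure, 37 C; CellTiter-Glo added, 10 min RT; luminescence read.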

[2] = Viability qHTS for spleen associated tyrosine kinase inhibitor (SYKi) drug resistant MV4-11 cells (AID 1963824); further: nearly all actives have a fitted effect of over 35% in size
Procedure, shortened: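 CellTiter-Glo luminescence, read 10 min after reagent addition, reports viability after a 72 hr compound exposure. Cells are an MV4-11 line made resistant to SYK inhibition, seeded at 500 per well onto compound-containing plates.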
Potency means the concentration at half of the fitted maximal effect.

SMILES: Nc1ncnc2c1ncn2CCNCCCCCO
- Potency [1]: inactive
- Potency [2]: inactive

SMILES: CC(C)n1cc(-c2ccc(Oc3ccccc3)cc2)c2c(N)ncnc21
- Potency [1]: 0.092 µM (active)
- Potency [2]: 0.206 µM (active)

SMILES: Cc1noc(-c2ccc(-c3ccc(C4(C(=O)O)CC4)cc3)cc2)c1NC(=O)O[C@H](C)c1ccccc1
- Potency [1]: 16.6 µM (active)
- Potency [2]: 11.8 µM (active)

SMILES: COC(=O)C1=COC(OC2OC(CO)C(O)C(O)C2O)C2C(C)C(OC(C)=O)C(OC(=O)c3ccccc3)C12 (stereo unspecified)
- Potency [1]: inactive
- Potency [2]: inactive

SMILES: C[C@@H]1O[C@@H](O[C@H]2[C@H](O)[C@@H](O)[C@H](OC3CCC4(C)C5CCC(C)(C(CO)OC6OC(CO)C(O)C(O)C6O)CC5=CCC4C3(C)C)O[C@@H]2CO)[C@H](O)[C@H](O)[C@H]1O (stereo partly specified)
- Potency [1]: inactive
- Potency [2]: inactive

SMILES: Cc1onc(-c2c(F)cccc2Cl)c1C(=O)N[C@@H]1C(=O)N2[C@@H]1SC(C)(C)[C@@H]2C(=O)O
- Potency [1]: inactive
- Potency [2]: 13 µM (active)

SMILES: COC(=O)c1cc(OC)c(O[C@@H]2O[C@@H](C)[C@H](O)[C@@H](O)[C@H]2O)c(OC)c1
- Potency [1]: inactive
- Potency [2]: inactive

SMILES: CC1=C(C)C(=O)OC(C(C)C2C(O)CC3C4C5OC5C5(O)CC(OC6OC(CO)C(O)C(O)C6O)CC(O)C5(C)C4CCC32C)C1 (stereo unspecified)
- Potency [1]: inactive
- Potency [2]: inactive

SMILES: COc1cc(Nc2nc3c(s2)CCCC3c2ccc(F)cc2)ccc1-n1cnc(C)c1 (stereo unspecified)
- Potency [1]: 3.66 µM (active)
- Potency [2]: 4.61 µM (active)

SMILES: Nc1nc(NC2CC2)cc(-c2cccc(Cl)c2Cl)n1
- Potency [1]: 10.3 µM (active)
- Potency [2]: 7.31 µM (active)

SMILES: CCOc1ccc(-c2nc(-c3cccc4c3CCC4NCCO)no2)cc1OCC (stereo unspecified)
- Potency [1]: 13 µM (active)
- Potency [2]: 13 µM (active)

SMILES: COc1cc(C(=O)OC[C@H]2O[C@H](O[C@@]3(CO)O[C@@H](CO)[C@H](O)[C@H]3O)[C@H](O)[C@@H](O)[C@@H]2O)ccc1O
- Potency [1]: inactive
- Potency [2]: inactive

SMILES: CC1(C)CC[C@]2(C(=O)O[C@@H]3O[C@H](CO)[C@@H](O)[C@H](O)[C@H]3O)CC[C@]3(C)C(=CCC4[C@@]5(C)CC[C@H](O[C@@H]6O[C@H](C(=O)O)[C@@H](O[C@@H]7O[C@H](CO)[C@@H](O)[C@H](O)[C@H]7O)[C@H](O)[C@H]6O[C@@H]6O[C@H](CO)[C@@H](O)[C@H](O)[C@H]6O)C(C)(C)C5CC[C@]43C)C2C1 (stereo partly specified)
- viability (% of control) [1]: 93% [at 9.25 µM]
- viability, % of control [2]: 104% [at 9.25 µM]

SMILES: CNc1ccc([N+](=O)[O-])c(Nc2ccc3[nH]ncc3c2)n1
- Potency [1]: 2.59 µM (active)
- Potency [2]: 5.8 µM (active)

SMILES: C[C@@H]1O[C@@H](O[C@H]2[C@H](OC(=O)[C@]34CCC(C)(C)C[C@H]3C3=CCC5[C@@]6(C)CC[C@H](O[C@@H]7O[C@H](CO[C@@H]8OC[C@H](O)[C@H](O)[C@H]8O)[C@@H](O)[C@H](O)[C@H]7O)C(C)(C)C6CC[C@@]5(C)[C@]3(C)C[C@H]4O)OC[C@@H](O)[C@@H]2O)[C@H](O)[C@H](O[C@@H]2OC[C@](O)(CO)[C@H]2O)[C@H]1O[C@@H]1OC[C@H](O)[C@H](O[C@@H]2OC[C@@H](O)[C@H](O)[C@H]2O)[C@H]1O (stereo partly specified)
- viability (% of control) [1]: 88.4% [at 9.25 µM]
- viability, % of control [2]: 88.4% [at 9.25 µM]

SMILES: CCC(CC)(NC(=O)C(C)C)C(=O)N[C@@H](CCCN=C(N)N)C(=O)NC1(C(=O)NC(c2ccc(F)cc2)c2ccc(F)cc2)CCCC1
- Potency [1]: inactive
- Potency [2]: inactive

SMILES: COc1ccc(CNC(=O)c2cc(-c3cncc(C)c3)ncc2-c2nccs2)nc1OC
- Potency [1]: inactive
- Potency [2]: inactive

SMILES: O=S(=O)(Nc1ccccn1)c1ccc(N=Cc2c(O)[nH]c3ccc4ncsc4c23)cc1
- Potency [1]: 0.0944 µM (active)
- Potency [2]: 0.299 µM (active)

SMILES: CC1(C)CCC(C)(C)c2cc([C@@H](O)C(=O)Nc3ccc(C(=O)O)cc3F)ccc21
- Potency [1]: 4.11 µM (active)
- Potency [2]: 5.17 µM (active)

SMILES: CC(C)(C)Nc1nc(Nc2ccc(C(N)=O)cc2)cc(N)c1C#N
- Potency [1]: 1.64 µM (active)
- Potency [2]: 2.31 µM (active)

SMILES: C[C@H](Oc1cc(-n2cnc3ccc(CN4CCN(C)CC4)cc32)sc1C(N)=O)c1ccccc1C(F)(F)F
- Potency [1]: 1.03 µM (active)
- Potency [2]: 0.58 µM (active)

SMILES: CC(C)Oc1ccc(C(=O)NC(CNC(=O)CN(C)C)Cc2ccc(-c3cn4cccc(C(C)O)c4n3)cc2)cc1Cl (stereo unspecified)
- Potency [1]: 0.13 µM (active)
- Potency [2]: 0.082 µM (active)

SMILES: CC(C(=O)O)C1CCC2(C)C3C(=O)C=C4C(CCC(=O)C4(C)C)C3(C)CCC12C (stereo unspecified)
- Potency [1]: inactive
- Potency [2]: inactive
